From PubChem
Compounds with a hit are over-represented: about 7.2% of the library has one in this group of screens.
Marburg entry inh: Marburg virus entry inhibition | Marburg virus pseudotyped entry inhibition, cell reporter | Potency, µM (series often up to 37.8 µM), inactives show top-dose activity change, negative = inhibition, hits mostly inhibitors | hit rate 1.8% among 300,000; calls by dose curve; tested in HEK293 cells
Sm TGR inh: S. mansoni TGR enzyme inhibition. purified TGR, DTNB reduction, TNB absorbance 405 nm. hit rate 3% among 360,000. Potency, µM (doses to about 114 µM), inactives show at the top dose activity change, negative = inhibition, most hits filed as inhibitors. Q962Y6; also: nearly all actives have a fitted effect of over 60% in size
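First, TGR (20 nM dispensed) and NADPH were mixed with compound. Second, a 15 min room-temperature incubation followed. Third, further NADPH and then DTNB were added to start the reaction. Finally, TNB absorbance was monitored kinetically.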
LASV entry inh: Lassa virus entry inhibition | Lassa virus pseudotype entry inhibition, cell reporter | Potency, µM (titrated, usually from 37.9 µM), for the others: top-dose activity change, negative = inhibition, most hits filed as inhibitors | hit rate 1.2% among 300,000 | AID 540256; calls by dose curve; tested in HEK293 cells; also: nearly all actives have a fitted effect of over 50% in size
FMDV inh: antivirals against foot and mouth disease virus; FMDV antiviral cell-based qHTS; Potency, µM (highest dose often 57.9 µM), for the others: top-dose activity change, negative = inhibition, most hits filed as inhibitors; hit rate 1.2% among 410,000; calls by dose curve; tested in HEK293T cells; also: read-out not given here; nearly all actives have a fitted effect of over 45% in size
RE007 growth inh: less growth of the S. pombe RE007 Vpr strain; S. pombe RE007 Vpr strain, BacTiter-Glo ATP luminescence, 24 h; Potency, µM (series often up to 92.2 µM), for the others: at the highest dose activity change, negative = less growth, usual class: inhibitors; hit rate 0.21% among 360,000; active = well fitted falling curve with a large enough effect; inconclusive = small, poorly fitted or top-dose-only effect; inactive = no such curve, though single readings can be large or run the other way; also: nearly all actives have a fitted effect of over 50% in size
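Fission yeast RE007 carrying one integrated HIV-1 vpr copy, seeded at OD 0.01 in PMG+AL medium with 23 nL pinned compound. Grown 24 h at 30 degrees; viability read by BacTiter-Glo luminescence after 5 min.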
HCV inhibitor: inhibitors of hepatitis C virus infection; Huh7.5.1 HCVcc-Cre infection, luciferase reporter, 44 h; Potency, µM (highest dose often 41.8 µM), for the others: at the top dose activity change, negative = inhibition, usual class: inhibitors; hit rate 3.4% among 340,000; AID 651820
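Antiviral activity was scored by luciferase reporter output from cells infected with HCVcc-Cre (~0.5 moi) in presence of compound, 44 h infection period, cells seeded 1,000/well 4 h prior.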
* = called active by the depositor; [ ] = dose if it differs, or a comment. Unless noted, calls follow the shape of the dose curve; as a rule, active = well fitted curve in the direction sought with a large enough effect; inconclusive = small, poorly fitted or top-dose-only effect, or another doubt; inactive = no such curve, though single readings can be large; an effect the other way counts as inactive or inconclusive. % is scaled to controls: 0 for no effect and ±100 for the full control effect; potency is read from the fitted curve at half-maximal effect.

Results for COC(=O)c1ccc(NC(=O)CN(C)S(=O)(=O)c2ccc3c(c2)CCCC(=O)N3)cc1 ?
Sm TGR inh: -1%; LASV entry inh: inconclusive; FMDV inh: 32µM*

What do the screens show for `COc1ccc(-c2cc(C(=O)Oc3ccccc3)c3cc(C)ccc3n2)cc1`?
Sm TGR inh: 6%; LASV entry inh: 2%[46.1 µM]; FMDV inh: 18%

Results for O=C(NCc1ccco1)c1ccc(-c2cccc(Cl)c2)o1 ?
Marburg entry inh: 21%[46.1 µM]; Sm TGR inh: 32µM*; LASV entry inh: inconclusive; FMDV inh: 71%; RE007 growth inh: -10%; HCV inhibitor: 18%

How did CCOC(=O)C1=C(CCl)NC(=O)N(C(C)=O)C1c1ccccc1 (configuration not stated) do in these assays?
Marburg entry inh: -22%[14.2 µM]; LASV entry inh: inconclusive

Results for COc1ccc(NC(=O)C(=O)NCC(c2cccnc2)N2CCc3ccccc3C2)cc1 (configuration not stated) ?
Sm TGR inh: -2%; LASV entry inh: inconclusive; FMDV inh: inconclusive

What do the screens show for `C[C@H]1CC[C@H]2C(=O)O[C@H](COc3ccc(C(C)(C)C)cc3)CN2[C@@H]1c1ccc(Br)cc1`?
Marburg entry inh: -12%[14.2 µM]

Results for COc1ccc(NC(=O)NCc2c(-n3cccc3)sc3c2CCCC3)c(OC)c1 ?
Marburg entry inh: -6%[46.1 µM]; Sm TGR inh: -2%; LASV entry inh: -4%[46.1 µM]; FMDV inh: -16%

How did CCOC(=O)c1c(NC(=O)C2CCN(S(=O)(=O)c3cccs3)CC2)sc(C)c1C do in these assays?
Marburg entry inh: -21%; Sm TGR inh: 9%; LASV entry inh: -25%; FMDV inh: -17%; RE007 growth inh: 18%; HCV inhibitor: -6%

What do the screens show for `O=C(COc1ccc(Br)cc1CNC1CCCC1)Nc1ccccc1`?
Marburg entry inh: 1.8µM*; Sm TGR inh: 15%; LASV entry inh: -22%[46.1 µM]; FMDV inh: -17%; RE007 growth inh: -8%; HCV inhibitor: inconclusive

What do the screens show for `Cn1cnc(S(=O)(=O)Nc2ccccc2N2CCOCC2)c1`?
Marburg entry inh: -21%; Sm TGR inh: 2%; LASV entry inh: inconclusive; FMDV inh: 1%; RE007 growth inh: 1%; HCV inhibitor: 20%

What do the screens show for `O=C(Nc1nc2c(s1)CCCC2)C1COc2ccccc2O1` (configuration not stated)?
Marburg entry inh: inconclusive; Sm TGR inh: -9%; LASV entry inh: 5.8µM*; FMDV inh: -23%; RE007 growth inh: -24%; HCV inhibitor: inconclusive

How did O=c1ccc(-c2ccc(S(=O)(=O)Nc3cccc(Br)c3)o2)n[nH]1 do in these assays?
Sm TGR inh: 50µM*; FMDV inh: 27%; RE007 growth inh: -8%; HCV inhibitor: 27%

What do the screens show for `CC(=O)OC[C@H]1O[C@@H](ON=C(C)CCN2CCCCc3nc(C)c(C)cc32)[C@H](OC(C)=O)[C@@H](OC(C)=O)[C@H]1OC(C)=O`?
Marburg entry inh: 1%[14.2 µM]

Results for O=C(Nc1ccc(N2CCN(C(=O)c3ccccc3)CC2)cc1)c1ccc2c(c1)OCO2 ?
Marburg entry inh: -25%; Sm TGR inh: 16%; LASV entry inh: -23%; FMDV inh: -9%; RE007 growth inh: 4%; HCV inhibitor: 22µM*

How did CCN(CC)S(=O)(=O)c1ccc(N2CCN(c3ccccc3O)CC2)nc1 do in these assays?
Marburg entry inh: inconclusive; Sm TGR inh: -7%; LASV entry inh: -21%[46.1 µM]; FMDV inh: 23%; RE007 growth inh: 10%; HCV inhibitor: 11µM*

How did Cc1ccc(NCc2ccc(O)c3ncccc23)cc1C do in these assays?
Marburg entry inh: inconclusive; Sm TGR inh: -2%; LASV entry inh: inconclusive; FMDV inh: -9%; RE007 growth inh: -27%; HCV inhibitor: inconclusive

What do the screens show for `CC(=O)c1c(O)cc(O)cc1CC(=O)O`?
Sm TGR inh: inconclusive; FMDV inh: -16%; RE007 growth inh: 5%; HCV inhibitor: 0.89µM*
